Assay results: PubChem BioAssay AID1347077 (National Center for Advancing Translational Sciences (NCATS), 2019)
In all, about 44,000 compounds went through this assay and fewer than 10 were called active. Calls follow the shape of the dose curve; as a rule, active = well fitted activation curve with a large enough effect; inconclusive = small, poorly fitted or top-dose-only effect, or another doubt; inactive = no such curve, though single readings can be large or run the other way. Only a sample is shown.

target: Beta-2 adrenergic receptor (Homo sapiens) (UniProt P07550); test: qHTS assay of beta-arrestin-biased ligands of beta2-adrenergic receptor: NCGC Sytravon Library Screen; details: HTLA Tango cells, beta-arrestin recruitment, luciferase luminescence, 18 h; series mostly up to 46.1 µM
Text: The concept of biased agonism is an emerging concept of molecular pharmacology which proposes that seven transmembrane receptors (7TMRs) or G protein-coupled receptors (GPCRs), exist in multiple signaling conformations and complexes and that ligands (either agonists or antagonists) can induce signaling biased responses for distinct signal transduction cascades. […] Furthermore, accumulating evidence over the last decade has drawn attention to a novel function of beta-arrestins as signal transducers that scaffold various signaling molecules upon activation of 7TMRs. […] This beta-arrestin-biased signaling presumably leads to distinct physiological outcomes from those by G protein activation. Additionally, the active receptor conformations which prefer on this beta-arrestin signaling are likely different from those activating G protein signaling. […] The goal of this screening project will be to discover and optimize novel beta-arrestin-biased ligands for beta2-AR signaling. A luminescent cell-based assay for beta2-AR-mediated agonism, known as the Tango assay, has been validated in which ligand binding of a recombinant beta2-AR and subsequent recruitment of a recombinant beta-arrestin lead to the release of the transcriptional activator tTA, which upregulates transcription of a tTA-responsive luciferase gene. […] Compounds from the NCGC Sytravon Library collection were screened as a concentration-titration series that ranged from 46 microM to 0.6 nM. NIH Molecular Libraries Probe Production Network [MLPCN] NIH Chemical Genomics Center [NCGC] MLPCN Grant: Fast-track/HHSN271700800025C PI: Bryan Roth and Bob Lefkowitz
Tango cells were dispensed into white, solid, tissue-culture-treated 1536-well plates at 1500 cells/well in DMEM, containing 1% fetal bovine serum (FBS). Then, 23 nL of compounds or DMSO were delivered to each well using a pin tool. Plates were incubated at 37 degrees C, 5% CO2 for 18 hr. Then 2.5 uL luminescent substrate mix (in-house prepared: 150 mM Tris-Cl, pH 7.6, 3 mM MgCl2, 1% Triton X-100, 5 mM DTT, 0.5 mM CoA, 0.15 mM ATP, 0.44 mM D-luciferin, final concentrations) was added to each well. Plates were then incubated for 15 minutes at room temperature, and subsequently measured on a ViewLux plate reader for luminescent signal using a clear filter with a 10 second exposure and 2x binning. The %Activity was determined from the corrected luminescence values. […] Concentration-response curves were fitted to the signals arising from the resulting luminescence. The concentration-effect curves were then classified based on curve quality (r2), response magnitude and degree of measured activity, and compounds were subsequently categorized based on their curve class.

Beta-2 adrenergic receptor (Homo sapiens), sequence (P07550 whole entry, looked up): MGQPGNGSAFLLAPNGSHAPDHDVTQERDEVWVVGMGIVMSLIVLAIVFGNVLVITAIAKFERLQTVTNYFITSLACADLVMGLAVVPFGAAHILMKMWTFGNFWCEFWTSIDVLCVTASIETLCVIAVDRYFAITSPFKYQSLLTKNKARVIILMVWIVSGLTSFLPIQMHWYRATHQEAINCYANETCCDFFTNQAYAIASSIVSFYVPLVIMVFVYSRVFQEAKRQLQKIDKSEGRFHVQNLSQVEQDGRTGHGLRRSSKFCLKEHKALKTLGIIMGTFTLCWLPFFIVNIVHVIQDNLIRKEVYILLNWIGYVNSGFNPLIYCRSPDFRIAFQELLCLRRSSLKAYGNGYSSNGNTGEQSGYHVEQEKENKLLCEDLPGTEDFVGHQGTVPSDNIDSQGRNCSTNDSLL

outcome, inactive:
COC(=O)NNC(=O)C1CCC(C)CC1 (stereo not drawn)
CCc1nnc2c3ccccc3nc(N3CCN(c4ccc(C)cc4C)CC3)n12
CCOc1ccc(CNC(=O)Cn2cc3c(n2)-c2c(oc(C(=O)N4CCCC4)c2C)CC3)cc1
CCOCCc1nn2c(=O)cc(COC(=O)CNC(=O)c3ccc(C(C)(C)C)cc3)nc2s1
CCC(=O)N1CCc2cc(Br)cc(S(=O)(=O)NCc3ccc(Cl)cc3)c21
Cc1nc2nc(NCc3cccc(Br)c3)[nH]n2c(=O)c1Cc1ccccc1
COc1ccc(NC(=O)C(c2ccccc2)N2Cc3ccccc3C2=O)cc1 (stereo not drawn)
Cc1nc2sc(C)c(C)n2c(=O)c1S(=O)(=O)NCCc1ccc(Cl)cc1
CCOc1ccc(OCC)c(NS(=O)(=O)c2ccc3[nH]c(=O)ccc3c2)c1
COc1ccc(S(=O)(=O)NCCSc2nnnn2-c2ccccc2)cc1
Cc1ccccc1CNC(=O)CCCn1nc(C)c2sc3ccccc3c2c1=O
COc1cccc(N2CC(NC(=O)/C=C\c3ccccc3)CC2=O)c1 (stereo not drawn)
O=C(CSc1ncc(-c2ccccc2)[nH]1)Nc1ccc(F)cc1F
COc1ccc(Cl)cc1NC(=O)CCC(=O)c1ccc(C)cc1
Cc1c(NC(=O)C(C)(C)C)cccc1-c1nc2ccccc2s1
Cc1nn(CC(=O)O)c(=O)c2cc3cc(F)ccc3n12
CCc1ccc(N(CC)C(=O)CCn2cnc3onc(-c4ccc(F)cc4)c3c2=O)cc1
COc1ccc(CCNC(=O)c2cnc3sc(N4CCCCCC4)nn3c2=O)cc1OC
CCCn1c(=N)c(C(=O)NCc2ccccc2)cc2c(=O)n3cccc(C)c3nc21
COc1ccc(CCNC(=O)c2cc(=O)c3c(C)cc(C)cc3o2)cc1OC
Cc1ccc(S(=O)(=O)N2CCc3cc(C(=O)Nc4ccc(Cl)cc4C)ccc32)cc1
COc1cccc(NC(=O)CSC2=Nc3ccccc3C3=NC(CC(=O)NC4CCCCC4)C(=O)N23)c1 (stereo not drawn)
CCCCOc1ccc(CNC(=O)c2ccc3c(c2)N(C)C(=O)C2CCCCN32)cc1 (stereo not drawn)
COc1ccccc1NC(=O)c1oc2ccccc2c1NC(=O)C(C)C
COc1ccc(CCNc2ncnc3onc(-c4ccc(Cl)cc4)c23)c(OC)c1
Cc1csc2nc(COC(=O)c3ccc(NC(=O)COc4ccccc4F)cc3)cc(=O)n12
COc1ccc(N2CCN(C(=O)C3CCCN(C(=O)c4cc5sccc5n4C)C3)CC2)cc1 (stereo not drawn)
O=C(COc1ccccc1F)OCc1cc(=O)n2nc(C3CCCCC3)sc2n1
CCC1CCCCN1Cc1c(O)ccc2c(=O)c(Oc3ccccc3Cl)c(C(F)(F)F)oc12 (stereo not drawn)
Cc1cc(=O)n(CC(=O)Nc2cccc([N+](=O)[O-])c2)c(-n2nc(C)cc2C)n1
CCOC(=O)c1c(C)[nH]c(CCC(=O)NCCCN2CCN(c3cc(C)ccc3C)CC2)c1C
COc1cc(Nc2nc(-c3ccc(OC)c(OC)c3)nc3ccccc23)cc(OC)c1
Cc1cc(C)cc(OC(C)C(=O)Nc2nc3c(s2)CCCC3)c1 (stereo not drawn)
COCCn1c(SCC(=O)c2cc(C)ccc2C)nc2cc(C(=O)NC3CCCC3)ccc2c1=O
CCOc1ccccc1NC(=O)CCn1cnnn1
Cc1ccc(N(C)C(=O)C2CCN(S(=O)(=O)c3ccc4c(c3)CCCN4C(=O)C3CCC3)CC2)cc1
CC(=O)Nc1ccc(S(=O)(=O)NCC2CCC(C(=O)NCCc3ccccc3)CC2)cc1 (stereo not drawn)
CCOc1ccccc1C(=O)NC1(C(F)(F)F)C(=O)Nc2c1c(=O)[nH]c(=O)n2-c1ccc(F)cc1 (stereo not drawn)
CCN(CC)S(=O)(=O)c1nnc(NC(=O)COc2ccccc2Cl)s1
COc1ccc(-c2cccc(NS(=O)(=O)c3cc(C)c(OC)c(C)c3C)c2)nn1
O=C(NC1(C(F)(F)F)N=C(c2ccccc2)N(C2CCCCC2)C1=O)c1ccccc1F (stereo not drawn)
Cc1ccc(CCNC(=O)c2ccc3c(c2)nc2n3CCC(C)C2)cc1 (stereo not drawn)
Cc1ccccc1NC(=O)Cn1c(=O)n(CCCCC(=O)NCc2ccccc2Cl)c(=O)c2ccccc21
